Source: PubChem (National Center for Advancing Translational Sciences (NCATS))
Only some compounds are listed: those with a hit (about 9.2% of all), similar ones and a draw of the others.
ELG1 repair inh – qHTS screen for small molecules that inhibit ELG1-dependent DNA repair in human embryonic kidney (HEK293T) cells expressing luciferase-tagged ELG1; HEK293T ELG1-luciferase reporter, luminescence, 16 h; DNA damage induced by 5-fluorouridine; Potency, µM (top dose mostly 46.1 µM), without a hit: at the highest dose activity change, negative = inhibition, usual class: inhibitors; 330,000 compounds, 2.3% hits; AID 504467, 2011; note: % is set by controls: 0 for no effect and ±100 for the full control effect; nearly all actives have a fitted effect of over 55% in size
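Reporter activity after DNA damage by 5-fluorouridine is monitored. Compound-treated cells incubate 16 hr at 37 °C, then ONE-Glo is added for 30 min before luminescence reading.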
Rab9 prom act – qHTS Assay for Rab9 Promoter Activators; Huh7 Rab9 promoter-luciferase reporter, luminescence, 24 h; Potency, µM (doses to about 9.22 µM), for the others: at the top dose activation, negative = inhibition, most hits filed as activators; 320,000 compounds, 2.8% hits; note: % of control where 0% means no effect; nearly all actives have a fitted effect of over 60% in size
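Luminescence from Amplite-detected luciferase (10 minutes, ambient) reports Rab9 promoter activation. Before that, stable Rab9-luciferase Huh7 cells (1500/well, reduced-serum OP-MEM I plus 10% FBS) were exposed to compound for 24 hours at 37C.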
ELG1 genotox – qHTS screen for small molecules that induce genotoxicity in human embryonic kidney (HEK293T) cells expressing luciferase-tagged ELG1. Potency, µM (top dose mostly 46 µM), inactives show at the top dose activity change, positive = activation, actives largely listed as activators. 330,000 compounds, 1.3% hits. AID 504466, 2011. HEK293T ELG1-luciferase reporter, luminescence, 16 h; note: % of control where 0% means no effect; nearly all actives have a fitted effect of over 60% in size
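ELG1-luciferase HEK293T cells, 2,000/well; compound pinned in; 16 hr, 37 °C, 5% CO2; ONE-Glo, 30 min RT; luminescence on CCD imager.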
FLuc counter – qHTS profiling assay for firefly luciferase inhibitor/activator using purifed enzyme and Km concentrations of substrates (counterscreen for miR-21 project) | Luciferin 4-monooxygenase (Photinus pyralis), P08659 | purified FLuc, Km substrates, luminescence inhibition | Potency, µM (series often up to 57.5 µM), without a hit: top-dose activity change, negative = inhibition, actives largely listed as inhibitors | 360,000 compounds, 6.9% hits | AID 588342, 2011;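 note: plate controls were vehicle for no effect and reference inhibitor for full effect; nearly all actives have a fitted effect of over 55% in size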
Target sequence (P08659 whole entry, looked up): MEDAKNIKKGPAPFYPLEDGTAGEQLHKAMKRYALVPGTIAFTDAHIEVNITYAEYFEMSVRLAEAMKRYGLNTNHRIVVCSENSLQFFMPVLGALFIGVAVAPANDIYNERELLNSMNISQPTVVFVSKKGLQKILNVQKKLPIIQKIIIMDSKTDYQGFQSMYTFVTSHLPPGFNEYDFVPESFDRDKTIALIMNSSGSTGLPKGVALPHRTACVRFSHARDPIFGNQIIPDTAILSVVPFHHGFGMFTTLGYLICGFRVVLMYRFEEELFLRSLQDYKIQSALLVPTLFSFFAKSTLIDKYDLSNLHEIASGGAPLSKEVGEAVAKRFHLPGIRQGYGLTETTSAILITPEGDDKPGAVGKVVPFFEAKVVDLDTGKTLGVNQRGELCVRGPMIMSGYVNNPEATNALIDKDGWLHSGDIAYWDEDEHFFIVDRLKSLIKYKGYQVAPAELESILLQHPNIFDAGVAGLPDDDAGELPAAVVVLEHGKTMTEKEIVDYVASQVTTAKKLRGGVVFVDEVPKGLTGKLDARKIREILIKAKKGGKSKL
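Purified P. pyralis luciferase, 10 nM final, with Km-level 10 uM D-luciferin and 10 uM ATP in 50 mM Tris acetate pH 7.5, 10 mM Mg acetate, 0.01% Tween-20, 0.05% BSA; 6-point qHTS titration about 60 µM downward; luminescence read.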
NPC1 prom act – qHTS Assay for NPC1 Promoter Activators; Huh7 NPC1 promoter luciferase reporter, 24 h; Potency, µM (top dose mostly 9.22 µM), inactives show top-dose activation, hits mostly activators; 320,000 compounds, 2.4% hits; note: % of control where 0% means no effect; nearly all actives have a fitted effect of over 60% in size
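Stable NPC1-promoter luciferase Huh7 line; cpd (DMSO) 24 h, 37 °C, 5% CO2; Amplite luciferase reagent 10 min RT; luminescence readout. qHTS format.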
SMN2 splice enh – qHTS Assay for Enhancers of SMN2 Splice Variant Expression; HEK293 SMN2-luciferase splicing reporter, luminescence, 30-36 h; Potency, µM (titrated, usually from 46.1 µM), for inactives: top-dose activity change, positive = activation, hits mostly activators; 210,000 compounds, 2.8% hits; AID 1458, 2008; note: % of control where 0% means no effect; nearly all actives have a fitted effect of over 55% in size
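HEK293 cells carry an SMN2 minigene-luciferase reporter in which exon 7 inclusion puts luciferase in frame. Cells were seeded at 2000 cells/well, attached for 10-12 hours, then exposed to compounds for 30-36 hours at 37C before ONE-Glo luminescence.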
* marks the source's active call; other numbers are inactive results; [ ] = remark or other dose. Calls come from the whole dose curve; as a rule, active = well fitted curve in the direction sought with a large enough effect; inconclusive = small, poorly fitted or top-dose-only effect, or another doubt; inactive = no such curve, though single readings can be large; an effect the other way counts as inactive or inconclusive. Potency is the fitted concentration of half-maximal effect.

For Cc1cccn2cc(-c3ccc(F)cc3)nc12 the results were ELG1 repair inh inconclusive, Rab9 prom act 1.78µM*, ELG1 genotox 0.92µM*, FLuc counter 2.39µM* and NPC1 prom act 1.12µM*.
For CCCS(=O)(=O)Nc1cc(-c2cn3cccc(C)c3n2)ccc1C the results were FLuc counter 12µM* and SMN2 splice enh 28.9%.
COC(=O)Nc1ccc(SCC(=O)c2ccccc2)cc1 was read as ELG1 repair inh 18.9%, Rab9 prom act inconclusive, ELG1 genotox 11.6%, FLuc counter 19µM*, NPC1 prom act 17.2% and SMN2 splice enh 14.3%.
COc1cccc2cc(CC(=O)c3ccc(C)c(C)c3)c(=O)oc12 was read as ELG1 repair inh inconclusive, Rab9 prom act 24.3%, ELG1 genotox 9.3%, FLuc counter 16.9µM* and NPC1 prom act 5.7%.
Cc1nc2cc(NCc3nc4ccccc4n3Cc3ccccc3)ccc2n1C was read as ELG1 repair inh inconclusive, Rab9 prom act 0.708µM*, ELG1 genotox inconclusive, FLuc counter 0.601µM*, NPC1 prom act 1.12µM* and SMN2 splice enh 1.1%.
`CC1=NN(c2ccccc2)C(=O)C1N=Nc1ccc(C)cc1` (stereo not drawn) gave ELG1 repair inh 6.7%, Rab9 prom act -2.5%, ELG1 genotox 0.6%, FLuc counter -17.0%, NPC1 prom act 1.2% and SMN2 splice enh 21.4%.
`CCc1ccc(NC(=O)CCC(=O)Nc2nnc(C(F)(F)F)s2)cc1` gave ELG1 repair inh 14.8%, Rab9 prom act 0.4%, ELG1 genotox 9.4%, FLuc counter 26.9µM* and NPC1 prom act 20.6%.
For O=C1CCc2cc(S(=O)(=O)Nc3ccccc3)ccc2N1 the results were ELG1 repair inh inconclusive, Rab9 prom act 2.6%, ELG1 genotox -0.5%, FLuc counter -0.8% and NPC1 prom act -4.8%.
Screening Cc1cccc(-n2ncc3c(N4CCOCC4)ncnc32)c1 returned ELG1 repair inh inconclusive, Rab9 prom act 0.355µM*, ELG1 genotox inconclusive, FLuc counter 0.536µM*, NPC1 prom act 0.355µM* and SMN2 splice enh -67.7%.
Cc1ccc(-c2nc3cccnc3s2)cc1NS(=O)(=O)c1cccs1 was read as ELG1 repair inh 19.3%, Rab9 prom act 14.6%, ELG1 genotox 10.4%, FLuc counter 26.9µM* and NPC1 prom act 10.1%.
`O=C(c1ccc(Cl)s1)N1CCN(c2nc3ccccc3s2)CC1` gave ELG1 repair inh inconclusive, Rab9 prom act 2.1%, ELG1 genotox -10.5%, FLuc counter -8.8%, NPC1 prom act -0.4% and SMN2 splice enh -34.8%.
For Cc1ccc(C(=O)CC(=O)c2ccc(C)cc2O)cc1 the results were ELG1 repair inh inconclusive, Rab9 prom act inconclusive, ELG1 genotox 4.6%, FLuc counter 16.9µM* and NPC1 prom act inconclusive.
`CC(C)(C)NC(=O)c1sccc1C(=O)O` gave ELG1 repair inh inconclusive, Rab9 prom act -0.9%, ELG1 genotox 1.9%, FLuc counter 15.1µM*, NPC1 prom act 0.1% and SMN2 splice enh -13.6%.
COc1ccccc1-c1noc(-c2ccccc2C(=O)Nc2cccnc2)n1 was read as ELG1 repair inh -12.6%, Rab9 prom act -3.3%, ELG1 genotox -5.1%, FLuc counter 15.1µM*, NPC1 prom act -3.8% and SMN2 splice enh 23.7%.
Cc1cccc(C(=O)NCC2CCCO2)c1 (stereo not drawn) was read as ELG1 repair inh inconclusive, Rab9 prom act 1.5%, ELG1 genotox 0.0%, FLuc counter 3.3%, NPC1 prom act -0.2% and SMN2 splice enh 14.1%.
Screening COc1ccc(C2/C=C\CC(NS(=O)(=O)c3ccc(C)cc3)CC(=O)N2Cc2ccccc2F)cc1 (stereo not drawn) returned ELG1 repair inh -14.0% and ELG1 genotox -0.5%.
N#CC1=C(N)Oc2c(ccc3ccccc23)C1c1cccs1 (stereo not drawn) was read as ELG1 repair inh inconclusive, Rab9 prom act -11.9%, ELG1 genotox 18.4µM*, FLuc counter inconclusive, NPC1 prom act -2.8% and SMN2 splice enh 17.0%.
For Cc1ccc(NCc2nc3ccccc3n2C)c(C)c1 the results were ELG1 repair inh inconclusive, Rab9 prom act 0.708µM*, ELG1 genotox 1.03µM*, FLuc counter 0.338µM* and NPC1 prom act 0.631µM*.
For Cc1ccc2c(c1)C(c1ccc(F)cc1)N(C(=O)c1cccc(C(F)(F)F)c1)CC(=O)N2 (stereo not drawn) the results were FLuc counter -5.2% and SMN2 splice enh -13.5%.
For COc1cccc2c1Oc1ncccc1N(C(=O)CCC(=O)NCc1ccc(N(C)C)cc1)C2 the results were FLuc counter 2.1%.
`COc1cccc(C(=O)Nc2c3c(nc4c2CCC4)CCCC3)c1` gave ELG1 repair inh -0.8%, Rab9 prom act -2.7%, ELG1 genotox -0.7%, FLuc counter -1.8%, NPC1 prom act -0.8% and SMN2 splice enh -0.5%.
For COc1ccc(N2C(=NC(=O)c3ccc(Br)cc3)SC3CS(=O)(=O)CC32)cc1 (stereo not drawn) the results were ELG1 repair inh 3.3%, Rab9 prom act 0.1%, ELG1 genotox 6.3%, FLuc counter 3.3% and NPC1 prom act -7.5%.
CCOC(=O)c1ccc(-c2c(-c3ccccc3OC)sc3cc4c(cc23)OCO4)cc1F was read as ELG1 repair inh inconclusive, Rab9 prom act 0.4%, ELG1 genotox 0.8%, FLuc counter -5.9% and NPC1 prom act 14.7%.
O=C1Nc2ccc(S(=O)(=O)NCC3CCCO3)c3cccc1c23 (stereo not drawn) was read as ELG1 repair inh -7.3%, Rab9 prom act 3.5%, ELG1 genotox 8.8%, FLuc counter -2.2% and NPC1 prom act -3.9%.
O=C(CSc1ncn[nH]1)Nc1ccc2c(c1)OCCO2 was read as ELG1 repair inh inconclusive, Rab9 prom act inconclusive, ELG1 genotox inconclusive, FLuc counter inconclusive, NPC1 prom act 11.8% and SMN2 splice enh 5.4%.
For CN(NS(=O)(=O)c1ccc(Br)cc1)c1nc(C(F)(F)F)nc2ccccc12 the results were ELG1 repair inh 20.6µM*, Rab9 prom act 2.0%, ELG1 genotox -15.9%, FLuc counter inconclusive, NPC1 prom act -1.5% and SMN2 splice enh -69.0%.
Screening Cc1oc(-c2ccc(Cl)cc2)nc1CSc1nc2ncccc2[nH]1 returned FLuc counter -7.1%.
